# Measurements as given in PubChem BioAssay AID590 (National Center for Advancing Translational Sciences (NCATS), 2007).
# Out of some 59,000 compounds screened, about 6,500 (11%) were called active. Another 15% or so got no clear call; they are omitted. The sample holds actives, similar compounds and a random draw of the others, so the mix is not that of the screen. Cut-off read from the data, not from the text of the source: active = max dye-equivalent concentration above about 10 nM; inconclusive = mostly about 1.1 nM to 9.6 nM; inactive = weaker than that.
# Experiment: qHTS Assay for Spectroscopic Profiling in A350 Spectral Region
# Conditions: Compound autofluorescence, 340/450 nm, Alexa 350 dye-equivalents; hits give high values
row,Compound,max dye-equivalent concentration
1,CC(C)c1ccc(N2CC(C(=O)Nc3nccs3)CC2=O)cc1 (stereo not drawn),inactive
2,COc1cccc(Nc2ncc3ncc(=O)n(C4CC4)c3n2)c1,inactive
3,CCCn1c(SCC(=O)Nc2cccc(C(=O)OCC)c2)nnc1-c1ccoc1C,inactive
4,CC(C)c1ccc(-c2nn[nH]n2)cc1,inactive
5,Cc1ccc(-c2nnn(CC(=O)N(CCO)C(C(=O)NC(C)(C)C)c3ccncc3)n2)cc1 (stereo not drawn),inactive
6,CCCn1c(=O)c2ccccc2n2c(SCC(=O)/C(C#N)=C(\C)N)nnc12,inactive
7,Cc1ccc(OCC(=O)Nc2ccc(-c3nc4ncccc4o3)cc2)cc1,25 nM (active)
8,N#Cc1cccc(-c2nc3cnc(N4CCNCC4)nc3n(C3CC3)c2=O)c1,350 nM (active)
9,CC(=NCC1CCCO1)c1c(O)[nH]c(=O)[nH]c1=O (stereo not drawn),inactive
10,O=C(CSc1nc2ccccc2o1)N1CCN(c2ccccc2)CC1,inactive
11,C=CCn1c(N)c(S(=O)(=O)c2cccs2)c2nc3ccccc3nc21,5300 nM (active)
12,COC(=O)[C@H](C)NC(=O)Nc1ccc(OC(F)(F)F)cc1,inactive
13,O=C(CSc1nc2ncccc2[nH]1)Nc1ccc2c(c1)OCCO2,inactive
14,COc1ccc(-n2c(=O)c(-c3cn(C)c4ccccc34)nc3cnc(OC)nc32)cc1,inactive
15,NC[C@@H]1O[C@H](O[C@@H]2[C@H](O[C@@H]3O[C@H](CO)[C@@H](COC[C@H]4O[C@@H](CN)[C@@H](O)[C@@H](O)[C@@H]4N)[C@@H]3O)[C@@H](O)[C@@H](N)C[C@H]2N)[C@@H](N)[C@H](O)[C@@H]1O,inactive
16,Cc1cc(C)cc(N(C(C)C(=O)Nc2c(C)n(C)n(-c3ccccc3)c2=O)S(C)(=O)=O)c1 (stereo not drawn),inactive
17,O=C(Oc1ccc(-c2nc(-c3ccccn3)no2)cc1)c1ccccc1,inactive
18,c1coc(CNc2ncnc3ccccc23)c1,inactive
19,C#CCNc1nc(C(C)C)nc2c1nnn2Cc1ccccc1F,inactive
20,COCCn1c(=O)c(-c2cccs2)nc2cncnc21,89 nM (active)
21,COC(=O)c1cnn2c(C(F)(F)F)cc(-c3ccco3)nc12,870 nM (active)
22,N=c1c2c3c(sc2ncn1N)CCCCC3,inactive
23,CCN(C(=O)CSc1ncn[nH]1)c1cccc2ccccc12,inactive
24,CC12CCC(C(=O)N3CCN(c4ncccn4)CC3)(c3nc4ccccc4nc31)C2(C)C (stereo not drawn),inactive
25,COc1cccc2cc(C(C)N(CCCN3CCOCC3)C(=O)Nc3ccc(Cl)cc3)oc12 (stereo not drawn),inactive
26,CCCNS(=O)(=O)c1ccc(CCC(=O)NCc2cccnc2)cc1,inactive
27,COC(=O)N1CCC2(CCCN(Cc3ccccc3OC)C2)CC1,inactive

row,Compound,max dye-equivalent concentration
1,CC(=O)c1ccc(-n2nnnc2SCC(=O)N2CCN(C(=O)c3ccco3)CC2)cc1,inactive
2,Cc1ccc(C(=O)N2CCCCCC2)cc1Br,inactive
3,COc1ccc(OC)c(CNC(=O)C2CCCN(c3nc4ccccc4o3)C2)c1 (stereo not drawn),inactive
4,Cc1ccc(SCCN2C(=O)NC(C)(C)C2=O)cc1,inactive
5,CCC1(C)Cc2c(sc3nc4n(c(=O)c23)CCCS4)CO1 (stereo not drawn),56 nM (active)
6,CC(C)C(=O)Nc1cccc(C(=O)Nc2ccc3c(c2)OCO3)c1,inactive
7,CN(C)c1ccc(NC(=O)c2ccncc2)c2ccccc12,inactive
8,CC1CN(C2CCCCC2)c2nc3c(c(=O)n(C)c(=O)n3C)n2C1 (stereo not drawn),inactive
9,CCOC(=O)N1CCN(C(=O)c2cc3c(ccc4ccccc43)oc2=O)CC1,1700 nM (active)
10,COc1c(O)cccc1-c1nnn(CCC(=O)OCC(=O)c2ccccc2)n1,inactive
11,COc1ccccc1-c1nnc(SCC(=O)Nc2ccccc2)o1,inactive
12,COc1ccc(OCC(=O)OCC(=O)Nc2ccc(S(=O)(=O)N3CCCCC3)cc2)cc1,inactive
13,CCN(CC)P(=O)(C(NC(=O)OC)C(F)(F)C(F)(F)C(F)(F)C(F)F)N(CC)CC (stereo not drawn),inactive
14,O=C(CCOc1ccccc1)NCc1ccccc1,inactive
15,C/C(O)=C\c1nc(=O)c2c(C)cc(C)nc2n1-c1ccccc1,44 nM (active)
16,CCOc1cccc(-n2nnnc2-c2ccc(OC)cc2)c1,inactive
17,COc1cccc(Cn2c(=O)c(C)nc3cnc(Oc4ccccc4)nc32)c1,inactive
18,O=c1nc(N2CCOCC2)nc2n1CCO2,inactive
19,CCOc1cc(C)c(Cl)cc1S(=O)(=O)n1nnc2ccccc21,inactive
20,C=CCn1c(SCC(=O)Nc2nc3ccccc3s2)nnc1-c1ccccc1O,inactive
21,Cc1ccc(C(=O)Nc2ccccc2C(=O)NC2CCCCC2)cc1S(=O)(=O)N1CCOCC1,inactive
22,COCCn1c(-c2ccc(OC)c(OC)c2)nc2ccccc21,inactive
23,C=CCn1c(C2CC(=O)N(c3ccc(C)cc3)C2)nc2ccccc21 (stereo not drawn),inactive
24,Cc1c(S(=O)(=O)O)ccc(N=Nc2c(O)c(C(=O)O)cc3ccccc23)c1Cl,12 nM (active)
25,CSCC[C@H](NC(=O)NCc1cccs1)C(=O)O,inactive
26,CCOC(=O)c1ccc(NC(=O)CSc2nnc(COc3ccccc3OC)n2C)cc1,inactive
